PubChem BioAssay AID686979 (National Center for Advancing Translational Sciences (NCATS), 2013)
Among all 420,000 compounds or so, about 50,000 (12%) were called active. Entries that show only a call come without a potency. Roughly 26% stayed inconclusive and do not appear here. The sample holds actives, similar compounds and a random draw of the others, so the mix is not that of the screen. The call rests on the fitted dose curve; in most records, active means well fitted inhibition curve with a large enough effect; inconclusive means small, poorly fitted or top-dose-only effect; inactive means flat fitted curve, though single readings scatter.

experiment: qHTS for Inhibitors of human tyrosyl-DNA phosphodiesterase 1 (TDP1): qHTS in cells in presence of CPT; conditions: chicken DT40 Tdp1-/-;hTDP1 cells + 20 nM CPT, ATP luminescence, 48 h; series mostly up to 46.2 µM; further: nearly all actives have a fitted effect of over 55% in size
Outline: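 Chicken DT40 Tdp1-/- cells complemented with human TDP1, 400 cells/well, exposed to compounds plus 20 nM camptothecin for at least 48 h at 37 C; viability read as ATP content by CellTiter-Glo luminescence.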
Potency means the concentration at half of the fitted maximal effect.

| Structure (SMILES) | Potency |
| --- | --- |
| O=S1(=O)CC(N2CCN(CCO)CC2)CN1Cc1cn(Cc2ccc(Cl)cc2)nn1 (configuration not stated) | inactive |
| Cc1cc(C)c2cc(CN(Cc3cccs3)Cc3nnnn3CC3CCCO3)c(=O)[nH]c2c1 (configuration not stated) | 23.1 µM (active) |
| COc1cc2c(cc1OC)/C(=C/C(=O)c1ccc(NC(C)=O)cc1)NCC2 | inactive |
| NS(=O)(=O)c1ccc(Nc2nc(-c3ccccc3)cs2)cc1 | inactive |
| COc1ccc(-c2onc3ccc(C(C)=O)cc23)cc1 | inactive |
| COc1ccc(C(=O)Nc2c(N)nc(SCC(=O)Nc3ccc(C(C)=O)cc3)[nH]c2=O)cc1 | inactive |
| Cc1cc2c(cc1C)NC(c1ccccn1)C1=C(CC(C)(C)CC1=O)N2 (configuration not stated) | inactive |
| Cn1c(=O)c2c(ncn2CC(=O)N/N=C/c2cn[nH]c2-c2ccc(F)cc2)n(C)c1=O | inactive |
| Cc1cc(C)nc(NS(=O)(=O)c2ccc(N3C(=O)C4CCCCC4C3=O)cc2)n1 (configuration not stated) | inactive |
| CS(=O)(=O)N1CCN(C(=O)Cc2ccccc2)CC1 | inactive |
| CCCCN(C)CCNC(=O)C1CCCN(S(=O)(=O)c2cccc3nsnc23)C1 (configuration not stated) | inactive |
| COc1ccc(CNC(=O)c2cc(=O)c3c(C)cc(C)cc3o2)cc1 | inactive |
| O=C(N[C@@H]1C/C=C\C[C@@H](CC(=O)N(CCO)Cc2ccccc2)C(=O)N[C@H](Cc2ccccc2)COC1=O)OCC1c2ccccc2-c2ccccc21 | 8.2 µM (active) |
| O=C(Nc1ccc2c(c1)OCO2)c1ccc(N2C(=O)c3ccccc3C2=O)cc1 | inactive |
| CCCCSc1[nH]c(=O)c(C(=O)OCC)cc1C#N | inactive |
| CC(=O)Nc1ccc(NC(=O)CCN2C(=O)C3CC=CCC3C2=O)cc1 (configuration not stated) | inactive |
| CN(C)S(=O)(=O)c1ccc(Cl)c(NC(=O)COC(=O)CC(NC(N)=O)c2ccc(Cl)cc2)c1 (configuration not stated) | inactive |
| Cc1ccc2nc(-c3ccncc3)cc(C(=O)Nc3ccncc3)c2c1 | 13 µM (active) |
| Cc1cccc(NC(=O)Cn2cc(C(=O)c3ccco3)c3ccccc32)c1 | 18.4 µM (active) |
| CC(C)CN(C(=O)CN1CCN(S(=O)(=O)c2ccccc2)CC1)c1c(N)n(CC(C)C)c(=O)[nH]c1=O | inactive |
| Cc1ccc(C(=O)N2CCc3cc(CNC(=O)c4ccc(Br)cc4)ccc32)cc1 | inactive |
| COCCNC(=S)N(CCc1c(C)[nH]c2ccc(C)cc12)Cc1cccnc1 | inactive |
| Cc1nn(-c2ccccc2)c(Cl)c1/C=C/C(=O)c1ccc(O)cc1 | inactive |
| COc1ccc(-c2nc(Cn3c(=O)cc(C)c4c(C)nn(-c5ccccc5)c43)c(C)o2)cc1OC | inactive |
| CCN1CCN(c2nc(Nc3cccc(F)c3)nc(N)c2[N+](=O)[O-])CC1 | inactive |
| O=C(CCSc1ccccc1)N1CCN(c2ccccc2F)CC1 | inactive |

| Structure (SMILES) | Potency |
| --- | --- |
| CCN(CC(=O)Nc1c(F)cccc1F)C(=O)CN1c2cccc3cccc(c23)S1(=O)=O | inactive |
| O=C(CSc1ccsc1[N+](=O)[O-])N1CCCCC1 | inactive |
| O=C(CSc1nnc(-c2ccncc2)o1)Nc1cccc(Cl)c1 | inactive |
| CCCCCNC(=O)Cc1ccc(OC)cc1 | inactive |
| CCOC(=O)C1=NN(c2ccc(Cl)cc2)/C(=C/C2=NCCc3cc(OC)c(OC)cc32)S1 | inactive |
| CCN(CC)c1ccc2oc(=O)c(C)nc2c1 | 5.17 µM (active) |
| O=C(CSc1n[nH]c(-c2ccccc2)n1)N1CCCCC1 | inactive |
| CCCC(=O)C1CCN(Cc2ccccc2)CC1 | inactive |
| Cc1cccc(NC(=O)NC2(C)CCS(=O)(=O)C2)c1 (configuration not stated) | inactive |
| Cc1ccc2c(Cl)c(C(=O)NCCCn3ccnc3)sc2c1 | inactive |
| O=C(OCC(=O)N1CCCCCC1)c1cccc(Cl)c1Cl | inactive |
| Cc1ccc(F)c(S(=O)(=O)NC(=O)C2(C)CCN2C(=O)CCc2cccs2)c1 (configuration not stated) | inactive |
| O=C(NCCC1CCCCN1S(=O)(=O)c1ccc(F)cc1)C(=O)NC1CC1 (configuration not stated) | inactive |
| Cc1nnc(NC(=O)/C=C/c2ccco2)s1 | inactive |
| Cc1ccc(N2C(=O)CC(N3CCSCC3)C2=O)c(C)c1 (configuration not stated) | inactive |
| CC1=C(c2ccc(C)c(C)c2)S(=O)(=O)NC1=NCc1ccccc1Cl | inactive |
| CN(CCc1ccccc1)c1ccc([N+](=O)[O-])cn1 | inactive |
| CCCCn1c(SCc2ncc(-c3ccccc3)o2)nc2cc(S(N)(=O)=O)ccc21 | 11.6 µM (active) |
| Clc1ccc(N/N=C/c2cccs2)nn1 | inactive |
| Cc1ccc(-n2c(CNc3ccc(F)cc3)nnc2SCC(=O)N2CCOCC2)cc1 | inactive |
| CC1CCCCN1C(=O)CCS(=O)(=O)Cc1ccccc1 (configuration not stated) | inactive |
| FC(F)(F)c1cc(Nc2nc3ccccc3c3nncn23)ccc1Cl | 23.1 µM (active) |
| CCN(C(=O)COC(=O)c1cc(S(=O)(=O)N2CCc3ccccc32)ccc1OC)C1CCS(=O)(=O)C1 (configuration not stated) | inactive |
| COC(=O)COc1ccc(C2NC(=O)NC(C)=C2C(=O)NCc2ccccc2)cc1OC (configuration not stated) | inactive |
| O=C(COC(=O)CCCSc1nc2ccccc2[nH]1)Nc1ccc(Oc2ccccc2)cc1 | inactive |
| CCCc1nc2ccccc2c(=O)n1/N=C/c1ccc(O)c(O)c1 | 11.6 µM (active) |

| Structure (SMILES) | Potency |
| --- | --- |
| CCN(Cc1ccncc1)C(=O)CCc1ccccc1 | inactive |
| COC(=O)c1cc(C(=O)CSc2nc(C)cc(C)n2)ccc1O | inactive |
| COCCCn1c(SCC(=O)NC2CCCC2)nnc1-c1ccccc1 | inactive |
| CCCN(CCC)CCCNC(=O)Cn1cc2c(n1)-c1c(oc(C(=O)N3CCCC3)c1C)CC2 | inactive |
| O=C(OCC(=O)N1CCN(c2ccccc2)CC1)c1ccc([N+](=O)[O-])s1 | 10.3 µM (active) |
| COC(=O)N/N=C/c1c[n+]([O-])c2ccccc2[n+]1[O-] | inactive |
| CCC(C)N1C(=S)SC(C)(C)C1N(O)C(=O)NC1CCCCC1 (configuration not stated) | inactive |
| O=C1C[C@@H]2c3c(cccc3CN1Cc1ccccc1)C[C@@H](O)[C@H]2O | inactive |
| O=C(c1csnn1)N1CCC2(CC1)CN(c1ncccn1)C2 | inactive |
| Cc1ccc(CNC(=O)CCNS(=O)(=O)c2ccc3c(c2)oc(=O)n3C)cc1 | inactive |
| CCO[C@H]1OC(C(=O)NCc2ccccc2)=C[C@@H](c2coc3ccccc3c2=O)[C@@H]1CCCO | 23.1 µM (active) |
| C/C=C/C=C/C(=O)OCC(=O)Nc1ccc(Cl)cc1 | inactive |
| COc1ccc(Cl)cc1NC(=O)c1oc(C)nc1C | inactive |
| O=C(NCc1ccccn1)C1CCN(S(=O)(=O)c2ccc(Br)cc2)CC1 | inactive |
| O=C(NCc1csc(-c2cccs2)n1)C1CC1 | inactive |
| CC1CCN(C(=O)/C(=C\c2ccccc2F)NC(=O)c2ccccc2)CC1 | inactive |
| O=C(CN1C(=O)NC2(CCCCCC2)C1=O)NCc1ccc(F)cc1 | inactive |
| Cc1cc(C)c(NC(=O)CSc2nc3ccncc3[nH]2)c(C)c1 | inactive |
| C=CC[n+]1c(-c2ccc(C)cc2)csc1NNC(=O)Nc1ccccc1 | 10.3 µM (active) |
| CCOC(=O)N(Cc1ccccc1)C1CC1 | inactive |
| COc1ccc(OCCCC(=O)OC(C)C(=O)Nc2ccccc2[N+](=O)[O-])cc1 (configuration not stated) | inactive |
| COc1ccccc1NC1=NC2(CCCC2)N=C(N)N1 | inactive |
| CCOC(=O)Cc1csc(NC(=O)CSc2nc(C)cc(=O)[nH]2)n1 | 23.1 µM (active) |
| COc1ccc(CC(=O)NC(C)CCc2ccccc2)cc1 (configuration not stated) | inactive |
| CC(=O)c1cccc(NC(=O)c2nc(-c3ccccc3)n(-c3cccc(C)c3)n2)c1 | 16.4 µM (active) |
| CCOC(=O)c1cccc(NC(=O)CN2C(=O)C3CC=CCC3C2=O)c1 (configuration not stated) | inactive |

| Structure (SMILES) | Potency |
| --- | --- |
| O=S1(=O)CCN(C2CCCCCCCCCCC2)CC1 | 20.6 µM (active) |
| CCOC(=O)Cc1ccc(NC(=O)Nc2c[nH]c(=O)[nH]c2=O)cc1 | inactive |
| CCOc1ccccc1NC(=O)CN1CCN(S(=O)(=O)c2ccc(Br)cc2)CC1 | inactive |
| O=S(=O)(c1ccccc1)N1CCc2ccccc21 | inactive |
| CSCCC(NC(=O)COc1ccccc1)C(=O)OCc1ccc(Cl)cc1 (configuration not stated) | inactive |
| O=C(NNC(=O)c1ccc(Cl)nc1)c1ccc(Br)cc1 | inactive |
| Cc1ccccc1N1CCN(C(=O)c2cccnc2)CC1 | inactive |
| Cc1cccc(C(=O)NCCCN(C)CCCNC(=O)c2cccc(C)c2)c1 | inactive |
| CN1C(=O)/C(=C/C=C2\SCCN2C)OC1=S | inactive |
| Cc1cc(NCc2cccnc2)no1 | inactive |
| Cn1cccc1C(C#N)c1ccccc1C#N (configuration not stated) | inactive |
| C=CCc1c(C)nc2cc(-c3ccccc3)[nH]n2c1=O | inactive |
| COc1ccc2[nH]c3nc(SCC(=O)NC4CC4)nnc3c2c1 | inactive |
| CCOC(=O)/C=C/CN(C(=O)OC(C)(C)C)S(=O)(=O)N1CC=CC1 | inactive |
| COc1ccc(C(CC(=O)N2CCN(c3ccccc3)CC2)c2c(O)cc(OC)cc2OC)cc1 (configuration not stated) | inactive |
| CCN(CC(=O)NCc1cccs1)S(=O)(=O)c1ccc(NC(C)=O)cc1 | inactive |
| Cc1nc(C)c(-c2csc(NCCc3ccccc3)n2)s1 | 14.6 µM (active) |
| COC(=O)CCCC1=CC2=C(c3ccccc3)C(=O)C(C)(OC(=O)C3CCCC3)C(=O)C2=CN1c1ccc(OC)cc1 (configuration not stated) | 20.6 µM (active) |
| CC1CCN(S(=O)(=O)c2nnc(NC(=O)COc3ccccc3F)s2)CC1 | inactive |
| COc1cccc2c1cc1c(=O)n(CC(=O)N3CCN(c4cccc(Cl)c4)CC3)nc(C)n12 | inactive |
| Cc1ccc(/C=N/NC(=O)Cn2ccc(C(F)(F)F)n2)o1 | inactive |
| Cc1ccc(/C=N/NC(=O)CNC(=O)COc2ccccc2)o1 | inactive |
| CC(C)CC[n+]1ccn(C2=C([O-])c3ccccc3C(=O)/C2=N\S(=O)(=O)c2ccccc2)c1 | 11.6 µM (active) |
| CCNS(=O)(=O)c1ccc(CCC(=O)N2CCN(c3cc(Cl)ccc3C)CC2)cc1 | 13 µM (active) |
